SMILES strings stand for the structures. Records with an inconclusive call do not appear. A structure can be active in one record and inactive in another. The source made the active and inactive calls. Rule for the calls: active = hit-call score of the fitted dose curve at least 0.9, where 1 is the maximum; inconclusive = response in the unintended direction; inactive = score below 0.9.

Chain of Cellular tumor antigen p53 (Homo sapiens) (P04637 whole entry, looked up, the tested form may be a part): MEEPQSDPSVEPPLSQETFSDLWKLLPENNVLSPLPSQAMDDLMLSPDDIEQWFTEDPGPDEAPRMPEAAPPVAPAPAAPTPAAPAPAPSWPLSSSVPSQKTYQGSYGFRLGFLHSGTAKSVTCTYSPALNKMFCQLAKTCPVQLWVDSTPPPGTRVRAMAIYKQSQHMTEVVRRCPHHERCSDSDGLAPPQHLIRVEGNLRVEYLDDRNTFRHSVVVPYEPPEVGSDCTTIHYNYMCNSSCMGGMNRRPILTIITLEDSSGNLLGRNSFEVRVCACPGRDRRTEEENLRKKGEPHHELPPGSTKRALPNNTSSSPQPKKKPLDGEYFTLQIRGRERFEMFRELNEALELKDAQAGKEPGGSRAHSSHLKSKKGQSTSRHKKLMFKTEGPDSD

The assay deals with Cellular tumor antigen p53 (Homo sapiens) (UniProt P04637). The experiment in a line: TOX21_p53_BLA_p2_ratio: Tox21 HCT-116 p53 Agonism Beta-lactamase Assay, Ratio, Phase 2 (AID 2283592). The source says:
TOX21_p53_BLA_p2 is a cell-based, single-readout assay that uses HCT116, a human intestinal cell line, […] in a 1536-well plate.TOX21_p53_BLA_p2_ratio is an assay readout measuring reporter gene via receptor activity and designed using inducible reporter (beta lactamase induction) detected with GAL4 b-lactamase reporter gene. The signal is derived from the ratio of cleaved (ch2) to uncleaved (ch1) reporter gene substrate used as the measure of target activity.Data from the assay component TOX21_p53_BLA_p2_ratio was analyzed into 1 assay endpoint. This assay endpoint, TOX21_p53_BLA_p2_ratio, was analyzed in the positive analysis fitting direction relative to DMSO as the negative control and baseline of activity. Using a type of inducible reporter, gain-of-signal activity can be used to understand changes in the reporter gene as they relate to the gene TP53. Furthermore, this assay endpoint can be referred to as a primary readout, because this assay has produced multiple assay endpoints and this ratio serves a reporter gene function to understand target activity. To generalize the intended target to other relatable targets, this assay endpoint is annotated to the DNA binding intended target family, where the subfamily is tumor suppressor.
Thawing Method: Place 14 mL of pre-warmed thaw medium into a 15 mL of conical tub. Remove the vial of cells to be thawed from liquid nitrogen and thaw rapidly by placing at 37C in a water bath with gentle agitation for 1-2 minutes. Decontaminate the vial by wiping with 70% ethanol before opening in a biological safety cabinet. Transfer the vial contents drop-wise into 14 mL of thaw medium in a sterile 15-mL conical tub. Centrifuge cells at 900 rpm for 4 minutes and resuspend in thaw medium. Transfer contents to the T75 tissue culture flask containing Thaw Medium and place flask in a humidified 37C/5% CO2 incubator. Switch to growth medium at first passage.Propagation Method: Aspirate medium, rinse once in DPBS, add 0.25% Trypsin/EDTA and swirl to coat the cell evenly. Add an equal volume of Growth Medium to inactivate Trypsin after 2-3 minutes incubation at 37C. Centrifuge cells at 900 rpm for 4 minutes and resuspend in growth medium. Cell should be passage or fed at least twice a week.Assay Protocol: Harvest cells from culture in growth medium and resuspend in assay medium. 2.2 Dispense 4000 cells/5 uL/well into 1536-well black/clear bottom plates using a Multidrop dispenser. After the cells were incubated at 37C for 5 hours, 23 nL of compounds dissolved in DMSO were transferred to the assay plate by a PinTool resulting in a 217-fold dilution. Incubate the plates for 16 hours at 37C, 5% CO2. Add 1 uL of 6X LiveBLAzer FRET B/G (CCF4-AM) Substrate Mixture to each well using a BioRAPTR dispenser and incubate the plates at room temperature for 2 hours. Measure fluorescence intensity at 460 and 530 nm emission and 405 nm excitation by an Envision detector. Data is expressed as the ratio of 460nm/530nm emissions. Add 4 uL of Cell-titer Glo to each well using BioRAPTR and incubate the plates at room temperature for 2 hours. Measure fluorescence intensity by a VewLux plate reader.
As to `OCCSc1ccccc1`, the outcome was inactive.

In the case of `CCCCCCC/C=C/C=O`, the result was inactive.

Regarding `CC1=Nc2ccccc2C1(C)C`, the result was inactive.

As for `CC(=O)N[C@@H](CCC(N)=O)C(=O)O`, the outcome was inactive.

`CCCCN(CCCC)C(=S)SSC(=S)N(CCCC)CCCC`: the outcome was inactive.

With `c1ccc(OCc2ccc(CCCN3CCOCC3)cc2)cc1`, the result was inactive.

Consider `CCCc1c2oc(C(=O)O)cc(=O)c2cc2c(=O)cc(C(=O)O)n(CC)c12`, for which the outcome was inactive.

`CN1CC(O)c2cc(N=NC(N)=O)c(O)cc21` (stereo not given): the outcome was inactive.

Consider `CC1=CC(=O)CC(C)(C)C1(O)/C=C/C(C)=C\C(=O)O` (stereo not given), for which the result was inactive.

As to `CCC(=O)O[C@]1(C(=O)SCF)[C@H](C)C[C@H]2[C@@H]3C[C@H](F)C4=CC(=O)C=C[C@]4(C)[C@@]3(F)[C@@H](O)C[C@@]21C`, the outcome was inactive.

As to `CC(C)(O)C#CC(C)(C)O`, the result was inactive.

The AC50 is the concentration at which the activity in the assay is half-maximal. With `CC1=C(/C=C/C(C)=C/C=C/C(C)=C/C(=O)Nc2ccc(O)cc2)C(C)(C)CCC1`, the outcome was inactive and the AC50 was 62.4 µM (active).

For `Oc1cn2c(n1)Nc1ccc(Cl)c(Cl)c1C2`, the outcome was inactive.

`CC(C)C(=O)OCC(=O)[C@@]12O[C@H](C3CCCCC3)O[C@@H]1C[C@H]1[C@@H]3CCC4=CC(=O)C=C[C@]4(C)[C@H]3[C@@H](O)C[C@@]12C`: the outcome was inactive.

For `CCSC(=O)N(CC)CC`, the outcome was inactive.

Regarding `NC(=O)n1c(O)c(C(=O)c2cccs2)c2cc(Cl)ccc21`, the AC50 is 26.9 µM (active).

For `Cc1cc(C(=O)NCCc2ccc(S(=O)(=O)NC(=O)NN3CCCCCC3)cc2)no1`, the outcome was inactive.

Regarding `Cc1c(C(C)C)c(=O)n(-c2ccccc2)n1C`, the outcome was inactive.

For the compound `CO/N=C(/C(=O)N[C@@H]1C(=O)N2C(C(=O)OCOC(=O)C(C)(C)C)=C(C)CS[C@H]12)c1csc(N)n1`, the outcome was inactive.

As to `COc1cc2ncnc(Nc3ccc(F)c(Cl)c3)c2cc1OCCCN1CCOCC1`, the result was inactive.

With `CCCCCCCCCCCCCCCC[N+](C)(C)CCN(Cc1ccc(OC)cc1)c1ncccn1`, the outcome was inactive.

Regarding `CCCCCCCCC1CO1` (stereo not given), the result was inactive.

On to `C[C@H](Cc1ccc(O)c(O)c1)[C@@H](C)Cc1ccc(O)c(O)c1`, for which the result was inactive.

As to `Cc1cc(Nc2ccccc2C(=O)O)ccc1Cl`, the AC50 was 8.52 µM (active).

Turning to `Clc1ccc2n[nH]nc2c1`, the outcome was inactive.

As for `O=C(C(=O)c1ccccc1)c1ccccc1`, the result was inactive.

Take `CCC(=C(CC)c1ccc(O)cc1)c1ccc(O)cc1`: the AC50 was 7.14 µM (active).

On to `COc1nc(N)nc2c1ncn2[C@@H]1O[C@H](CO)[C@@H](O)[C@@H]1O`, for which the result was inactive.

Take `O=[N+]([O-])c1cccc(S(=O)(=O)O)c1`: the outcome was inactive.

As to `O=C1N=C(O)CN1N=Cc1ccc(-c2ccc([N+](=O)[O-])cc2)o1`, the outcome was inactive.

As to `CC(C)(C)NCC(O)CSc1nc(-c2ccc(C(N)=O)s2)cs1` (stereo not given), the result was inactive.

Turning to `CSc1ccc(/C=C2/C(C)=C(CC(=O)O)c3cc(F)ccc32)cc1`, the outcome was inactive.

On to `CC12CCC(C(=O)C1=O)C2(C)C` (stereo not given), for which the outcome was inactive.

As to `O=C(Nc1ccc(C(=O)O)c(O)c1)c1ccccc1`, the result was inactive.

Take `CCCCOC(=O)CO`: the outcome was inactive.

In the case of `CC[C@@]1([C@@H]2O[C@@H]([C@H]3O[C@@](O)(CO)[C@H](C)C[C@@H]3C)C[C@@H]2C)CC[C@H]([C@]2(C)CC[C@]3(C[C@H](O)[C@@H](C)[C@@H]([C@@H](C)[C@@H](OC)[C@H](C)C(=O)O)O3)O2)O1` (stereo in doubt), the outcome was inactive.

`Nc1cc(S(=O)(=O)O)ccc1S(=O)(=O)O`: the outcome was inactive.

As to `CCCCCCCCCCCCCCCCCCCl`, the outcome was inactive.

With `CC(C)=O`, the result was inactive.

The values are drawn from PubChem BioAssay (EPA / NIEHS).
